# Source: PubChem BioAssay (National Center for Advancing Translational Sciences (NCATS))
# IL1B secr inh = inhibitors of inflammasome signaling (IL-1 beta secretion); hit rate 4.7% among 360,000; THP-1 LPS/ATP IL-1B secretion, AlphaLISA, 16 h; hits give low values; activity change, % at 57.5 µM; in the data active means activity change below about -50%; inconclusive means mostly about -30% to -49%
#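 Secreted IL-1B measured by AlphaLISA bead assay after 16 h compound exposure of THP-1 cells; compounds (final up to 57.5 uM) added 1 h before LPS (250 ng/mL) and ATP (1.25 mM) stimulation; lower signal means less secretion.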
# ELG1 DNA repair = ELG1-dependent DNA repair inhibition. hit rate 2.3% among 330,000. Potency, µM (series often up to 46.1 µM), for the others: top-dose activity change, negative = inhibition, hits mostly inhibitors. HEK293T ELG1-luciferase reporter, luminescence, 16 h; DNA damage induced by 5-fluorouridine; further: potency means the concentration at half of the fitted maximal effect; nearly all actives have a fitted effect of over 55% in size
#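 DMSO vehicle served as the neutral condition. Each well held 2,000 cells given 5-fluorouridine plus compound; after 16 hr at 37 °C/5% CO2, ONE-Glo was added and luciferase measured 30 min later.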
# VP16 counter = counter-screen for ROR gamma inhibitors: Gal4-VP16 reporter; hit rate 3.5% among 310,000; Potency, µM (series often up to 53.6 µM), without a hit: at the top dose activity, negative = inhibition, hits mostly inhibitors; Drosophila S2 Gal4-VP16 UAS-luciferase, luminescence, 20 h;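 further: Gal4-VP16 expression switched on by copper sulfate through the metallothionein promoter; potency means the concentration at half of the fitted maximal effect; nearly all actives have a fitted effect of over 50% in size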
# RORgamma inh = ROR gamma (mouse) transcription inhibition; P51450; hit rate 5.4% among 310,000; Potency, µM (highest dose often 53.6 µM), for inactives: at the highest dose activity change, negative = inhibition, usual class: inhibitors; Drosophila S2 Gal4-RORgamma UAS-luciferase reporter, 20 h; further: potency means the concentration at half of the fitted maximal effect; nearly all actives have a fitted effect of over 60% in size
# Target sequence (P51450 whole entry, looked up, the tested form may be a part): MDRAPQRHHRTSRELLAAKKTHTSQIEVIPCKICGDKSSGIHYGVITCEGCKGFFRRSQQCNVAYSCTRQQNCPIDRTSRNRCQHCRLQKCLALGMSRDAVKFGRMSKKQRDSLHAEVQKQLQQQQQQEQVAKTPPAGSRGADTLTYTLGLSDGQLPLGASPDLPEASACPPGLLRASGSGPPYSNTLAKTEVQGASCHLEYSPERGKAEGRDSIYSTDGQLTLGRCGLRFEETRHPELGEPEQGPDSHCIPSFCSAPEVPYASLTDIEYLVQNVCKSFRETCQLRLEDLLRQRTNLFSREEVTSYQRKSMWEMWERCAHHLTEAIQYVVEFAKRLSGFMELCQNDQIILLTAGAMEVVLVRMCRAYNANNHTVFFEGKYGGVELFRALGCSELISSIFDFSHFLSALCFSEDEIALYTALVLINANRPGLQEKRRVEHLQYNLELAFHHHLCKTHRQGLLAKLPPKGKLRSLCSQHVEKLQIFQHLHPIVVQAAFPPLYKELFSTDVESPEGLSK
#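 Read-out: Photinus luciferase luminescence; inhibitors lower reporter signal. Insect Schneider cells with Gal4-ROR gamma fusion under metallothionein promoter, UAS reporter; 700 uM final copper sulfate induction, 20 hr, ambient temperature.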
# TDP1 cell CPT = DT40-hTDP1 cell growth loss with CPT | chicken DT40 Tdp1-/-;hTDP1 cells + 20 nM CPT, ATP luminescence, 48 h | Potency, µM (series often up to 46.2 µM), for inactives: top-dose activity change, negative = growth inhibition, actives largely listed as inhibitors | hit rate 12% among 420,000; further: potency means the concentration at half of the fitted maximal effect; nearly all actives have a fitted effect of over 55% in size
#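 Chicken DT40 Tdp1-/- cells stably complemented with human TDP1 were seeded at 400 cells/well in medium containing 20 nM camptothecin, exposed to pin-transferred compounds, and grown at 37 °C for at least 48 hr. Viability was read as ATP luminescence.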
# TDP1 cell noCPT = qHTS for Inhibitors of human tyrosyl-DNA phosphodiesterase 1 (TDP1): qHTS in cells in absence of CPT; DT40 Tdp1-/- hTDP1 cells, no CPT, ATP luminescence, 48 h; Potency, µM (doses to about 46.2 µM), for the others: top-dose activity change, negative = growth inhibition, usual class: inhibitors; hit rate 15% among 420,000; further: potency means the concentration at half of the fitted maximal effect; nearly all actives have a fitted effect of over 55% in size
#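 Chicken DT40 Tdp1-/- cells complemented with human TDP1, screened without camptothecin (DMSO vehicle only), 400 cells/well. Compounds pin-transferred, cells incubated at 37 °C for at least 48 hr. Growth read as ATP-dependent luminescence (CellTiter-Glo, 30 min at RT).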
# An asterisk follows results filed as active; ? = inconclusive; . = not tested or not shown; [ ] = another dose, or the depositor's remark. Sampled rows, rich in hits. Any-hit rate of the full collection: about 21%. Unless noted, the call rests on the fitted dose curve; in most records, active means well fitted curve in the direction sought with a large enough effect; inconclusive means small, poorly fitted or top-dose-only effect, or another doubt; inactive means no such curve, though single readings can be large; an effect the other way counts as inactive or inconclusive. On the % scale 0 is the no-effect control and ±100 the full control effect.
SMILES,IL1B secr inh,ELG1 DNA repair,VP16 counter,RORgamma inh,TDP1 cell CPT,TDP1 cell noCPT
CCOc1ccc2nc(NC(=O)CSc3ccccc3)sc2c1,-9,6%,-1%,33%,?,26µM*
CCc1ccc(N2C(=O)CN(Cc3sccc3C)C2=S)cc1,-4,-25%,-6%[10 µM],18%,11%,-18%
O=C(N/N=C/c1cc([N+](=O)[O-])ccc1O)c1ccc2c(c1)OCCO2,18,-25%,1.4µM*,0.63µM*,2.1µM*,1.5µM*
COc1ccc2occ(C(=O)c3coc4ccc(O)c(CN(C)C)c34)c2c1,-2,?,?,-5%,16µM*,?
O=C(C=CC=Cc1ccccc1)c1ccc([N+](=O)[O-])cc1,-26,.,.,.,23µM*,21µM*
CCCCN1C(=S)NC[C@@H]1Cc1cccc2ccccc12,13,25%,11µM*,3.2µM*,?,?
CC(C)(C)c1ccc(OCCOc2ccc(C(C)(C)C)cc2NC=O)c(NC=O)c1,?,?,?,?,21µM*,21µM*
CCN(CC)C(=O)C1=C(C)N(CCCOC)C(=O)C(CC(=O)NC2CC2)C1 (stereo not drawn),8,.,.,.,-4%,0%
O=C1C2=C(NC(=S)NC2c2ccc(Cl)cc2)NC(c2ccc(Cl)cc2)N1c1ccc(Cl)cc1 (stereo not drawn),-101*,16%,-11%,18%,?,?
CCN(CC)C(=O)CSC1=N/C(=C/c2ccco2)C(=O)N1c1ccc(OC)c(Cl)c1,-54*,?,?,-21%,21µM*,?
CCOc1ccc(S(=O)(=O)N2CCN(CC)CC2)cc1NC(=O)c1ccccc1F,-23,2%,12%,-4%,-5%,?
COc1ccc(CCNC(=O)CN(c2ccc(C)cc2)S(=O)(=O)c2ccc(OC)cc2)cc1,.,.,.,.,?,23µM*
CCOC(=O)C1(C)CCCN(C(=O)c2ccccc2C(F)(F)F)C1 (stereo not drawn),14,.,.,.,-9%,-8%
CCCCc1nc2sc3c(SCCN(C)C)ncnc3c2c2c1CCC2,.,13%,-10%,1%,?,?
CCOCCCn1c(SCC(=O)NCc2ccccc2)nc2c(sc3ccccc32)c1=O,.,.,.,.,-26%,?
CCCCCCCCN1[C@@H](CC(=O)OC)c2cc(F)ccc2S1(=O)=O,18,.,.,.,?,13µM*
O=C(O)C1C2CCC(O2)C1C(=O)Nc1ccc(Br)cc1F (stereo not drawn),13,.,.,.,0%,7%
Cn1nccc1-c1ccc(C(=O)Nc2cccc(NS(C)(=O)=O)c2)c2occc12,-50*,.,.,.,?,26µM*
Cn1c(=O)c2cc(NC(=O)Nc3cccnc3)ccc2n1-c1ccc(C(C)(C)C)cc1,-17,.,.,.,?,?
CC(C)(C)NCC(O)COc1ccccc1C(C)(C)C (stereo not drawn),?,-4%,2%,-4%,?,?
COc1cc(OC)c(OC)cc1CN1CCc2nc(Nc3ccc4c(c3)OCCO4)ncc2C1,.,.,.,.,16µM*,?
CCCCCCOC1(c2ccccc2)OC(=O)c2ccccc21 (stereo not drawn),-5,0%,-7%,-14%,-1%,?
CSCCC(NC(=O)/C(=C/c1ccco1)NC(=O)c1ccco1)C(=O)O (stereo not drawn),.,.,.,.,-5%,?
CC(=O)Nc1ccc(NC(=O)C(Cc2ccccc2)NS(=O)(=O)c2ccc3c(c2)oc(=O)n3C)cc1 (stereo not drawn),.,.,.,.,-9%,4%
Cc1cc(C)cc(-n2ccn(CC(=O)c3ccc(F)cc3)c(=O)c2=O)c1,.,.,.,.,3%,8%
COc1ccc(/C=N/NC(=O)c2cccc([N+](=O)[O-])c2)cc1OC(=O)c1ccccc1,55,2%,?,?,16µM*,15µM*
CC[C@]12c3[nH]c4cc(-c5ccco5)ccc4c3CCN1C(=O)[C@@H](CC(=O)NCCC1=CCCCC1)C[C@@H]2C(=O)N1CCN(C(=O)c2ccco2)CC1,-64*,?,.,.,21µM*,18µM*
COC(=O)c1ccc([C@H]2Nc3ccc(S(=O)(=O)Nc4ccc(F)cc4)cc3[C@H]3C=CC[C@H]32)cc1,.,.,.,.,3.7µM*,3.3µM*
